# Test results taken from ChEMBL document CHEMBL3988442, “University of Dundee, Small-Polar-MMV Screening Library” (2021).
# For part of these data: Results with a measured potency or affinity are listed apart.
# What was measured:
# [1] = target: Protein translocase subunit SecA (Escherichia coli (strain K12)) (UniProt P10408); assay: Assay to Identify E. coli SecA ATPase Inhibitors; assay type: functional; parameters: scale not given: direction of the effect not stated beside the values; conditions: 30 µM
# [2] = target: T1, Ubiquitin-activating enzyme e1, putative (Leishmania donovani (strain BPK282A1)) (UniProt E9BSI1); assay: Leishmania donovani Ubiquitin Activating Enzyme (LdE1); assay type: functional; parameters: scale not given: direction of the effect not stated beside the values; conditions: 30 µM
# T1 sequence (whole entry): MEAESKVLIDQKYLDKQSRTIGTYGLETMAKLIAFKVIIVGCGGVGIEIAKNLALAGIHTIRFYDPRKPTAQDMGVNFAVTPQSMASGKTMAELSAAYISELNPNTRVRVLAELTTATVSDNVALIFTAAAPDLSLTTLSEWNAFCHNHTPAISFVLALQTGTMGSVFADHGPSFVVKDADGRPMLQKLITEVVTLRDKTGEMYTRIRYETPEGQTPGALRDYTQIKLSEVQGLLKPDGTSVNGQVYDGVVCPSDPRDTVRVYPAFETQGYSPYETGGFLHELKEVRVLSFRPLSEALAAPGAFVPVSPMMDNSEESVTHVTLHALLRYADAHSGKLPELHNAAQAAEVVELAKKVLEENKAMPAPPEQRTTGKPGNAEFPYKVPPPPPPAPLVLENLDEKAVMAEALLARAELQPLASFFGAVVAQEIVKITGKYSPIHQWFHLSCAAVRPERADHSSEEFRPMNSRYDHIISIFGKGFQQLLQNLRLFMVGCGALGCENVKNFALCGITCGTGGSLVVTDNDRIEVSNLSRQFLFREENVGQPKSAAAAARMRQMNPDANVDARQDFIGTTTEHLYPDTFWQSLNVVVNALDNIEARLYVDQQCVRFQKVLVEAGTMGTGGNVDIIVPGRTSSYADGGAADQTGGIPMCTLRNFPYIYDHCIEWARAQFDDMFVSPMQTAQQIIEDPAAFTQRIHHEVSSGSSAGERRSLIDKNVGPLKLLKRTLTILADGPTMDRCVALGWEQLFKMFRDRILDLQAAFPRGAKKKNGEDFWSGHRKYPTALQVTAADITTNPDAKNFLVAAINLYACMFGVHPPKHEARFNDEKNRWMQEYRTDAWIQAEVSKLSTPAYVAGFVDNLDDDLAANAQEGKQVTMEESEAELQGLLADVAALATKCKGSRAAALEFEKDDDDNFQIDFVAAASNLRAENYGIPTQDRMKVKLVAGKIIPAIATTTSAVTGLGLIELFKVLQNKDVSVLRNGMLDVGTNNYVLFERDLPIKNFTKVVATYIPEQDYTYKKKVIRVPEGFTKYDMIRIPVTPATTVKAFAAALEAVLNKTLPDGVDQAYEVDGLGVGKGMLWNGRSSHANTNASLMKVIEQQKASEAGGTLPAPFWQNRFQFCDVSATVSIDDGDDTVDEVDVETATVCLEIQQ
# [3] = target: T2, Aspartate--tRNA(Asp/Asn) ligase (Mycobacterium tuberculosis (strain ATCC 25618 / H37Rv)) (UniProt P9WFW3); assay: Assay for Asp RNA synthetase-1 from Mycobacterium tuberculosis; assay type: functional; parameters: scale not given: direction of the effect not stated beside the values; conditions: 30 µM; note: in the data most compounds retested in dose-response had high values
# T2 sequence (whole entry): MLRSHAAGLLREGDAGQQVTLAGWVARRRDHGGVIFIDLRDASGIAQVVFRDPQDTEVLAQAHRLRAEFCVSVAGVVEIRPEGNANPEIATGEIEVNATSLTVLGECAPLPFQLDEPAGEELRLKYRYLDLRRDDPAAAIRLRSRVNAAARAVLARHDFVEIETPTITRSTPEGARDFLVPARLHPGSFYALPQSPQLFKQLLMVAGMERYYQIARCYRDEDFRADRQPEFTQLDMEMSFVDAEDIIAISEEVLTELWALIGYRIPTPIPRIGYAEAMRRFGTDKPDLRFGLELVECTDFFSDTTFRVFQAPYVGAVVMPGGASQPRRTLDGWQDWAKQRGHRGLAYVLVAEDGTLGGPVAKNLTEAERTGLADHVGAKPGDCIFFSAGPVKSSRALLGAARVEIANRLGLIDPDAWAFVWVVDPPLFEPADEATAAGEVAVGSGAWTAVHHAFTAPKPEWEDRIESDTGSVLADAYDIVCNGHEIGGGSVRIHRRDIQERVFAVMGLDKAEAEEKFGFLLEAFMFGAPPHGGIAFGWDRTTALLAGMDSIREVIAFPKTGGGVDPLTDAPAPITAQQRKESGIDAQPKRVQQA
# [4] = target: AMP-activated protein kinase, AMPK (Homo sapiens) (UniProt P54646+O43741+P54619+Q9UGJ0+Q9Y478+Q13131+Q9UGI9); assay: AMP-dependent Kinase enzyme assay. An in vitro enzyme assay that detects ADP turnover that is directly proportional to AMPK activity. This uses naive AMPK that is activated during the assay with MK-8722; assay type: functional; parameters: scale not given: direction of the effect not stated beside the values; conditions: 30 µM
# [5] = target: Sialic acid-binding Ig-like lectin 9 (Homo sapiens) (UniProt Q9Y336); assay: Hs-Siglec9 ALPHAscreen SOP 20170721; parameters: scale not given: direction of the effect not stated beside the values; conditions: 10 µM
# Trypanosoma cruzi = assay: Trypanosoma cruzi phosphomannomutase and mannose-1-phosphate guanylyltransferase assay; assay type: functional; parameters: scale not given: direction of the effect not stated beside the values; conditions: 10 µM
# [6] = target: T3, Arginase-2, mitochondrial (Homo sapiens) (UniProt P78540); assay: in vitro enzyme assay to detect the production of urea directly proportional to the activity of Arginase II; assay type: functional; parameters: scale not given: in the data most compounds retested in dose-response had high values; conditions: 33.3 µM
# T3 sequence (whole entry): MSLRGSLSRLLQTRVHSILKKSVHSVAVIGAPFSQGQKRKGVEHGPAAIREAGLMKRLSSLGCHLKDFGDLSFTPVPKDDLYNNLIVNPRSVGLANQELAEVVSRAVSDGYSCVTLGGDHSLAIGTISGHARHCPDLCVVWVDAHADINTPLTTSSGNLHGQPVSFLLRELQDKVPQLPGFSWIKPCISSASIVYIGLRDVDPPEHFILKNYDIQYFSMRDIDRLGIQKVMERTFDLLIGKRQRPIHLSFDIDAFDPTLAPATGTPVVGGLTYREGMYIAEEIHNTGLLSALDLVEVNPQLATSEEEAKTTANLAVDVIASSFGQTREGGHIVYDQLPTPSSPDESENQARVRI
# [7] = target: T4, Proteasome subunit beta (Trypanosoma cruzi) (UniProt O96673); assay: Trypanosoma cruzi proteasome chymotrypsin-like activity (TcProtChymo) assay.; assay type: functional; parameters: scale not given: in the data most compounds retested in dose-response had high values; conditions: 9.37 µM
# T4 sequence (whole entry): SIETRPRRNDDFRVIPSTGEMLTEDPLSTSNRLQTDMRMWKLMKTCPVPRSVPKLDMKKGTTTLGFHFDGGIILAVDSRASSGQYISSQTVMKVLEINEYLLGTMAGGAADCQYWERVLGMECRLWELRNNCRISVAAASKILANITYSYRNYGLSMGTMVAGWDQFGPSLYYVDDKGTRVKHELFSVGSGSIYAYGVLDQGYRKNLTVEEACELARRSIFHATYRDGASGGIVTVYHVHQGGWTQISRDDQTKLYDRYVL
# Homo sapiens = species: Homo sapiens; assay: To identify inhibition of the IFN signalling (Jak-Stat) pathway via expression of an eGFP reporter gene under the control of an IFN-stimulated response element (ISRE) containing MxA promoter.; assay type: functional; parameters: scale not given: direction of the effect not stated beside the values; conditions: 30 µM
# [8] = target: Shiga toxin 2 (Escherichia coli O157:H7) (UniProt P09385+P09386); assay: E. coli 0.157:H7 Shiga Toxin SOP - stx2 screening assay; assay type: functional; parameters: scale not given: direction of the effect not stated beside the values; conditions: 30 µM
# [9] = target: T5, Tyrosyl-tRNA synthetase, putative (Trypanosoma cruzi (strain CL Brener)) (UniProt Q4DSP6); assay: Trypanosoma cruzi tyrosyl tRNA synthetase (TcYRS) _High Tyrosine SOP; assay type: functional; parameters: scale not given: in the data most compounds retested in dose-response had high values; conditions: 30 µM
# T5 sequence (whole entry): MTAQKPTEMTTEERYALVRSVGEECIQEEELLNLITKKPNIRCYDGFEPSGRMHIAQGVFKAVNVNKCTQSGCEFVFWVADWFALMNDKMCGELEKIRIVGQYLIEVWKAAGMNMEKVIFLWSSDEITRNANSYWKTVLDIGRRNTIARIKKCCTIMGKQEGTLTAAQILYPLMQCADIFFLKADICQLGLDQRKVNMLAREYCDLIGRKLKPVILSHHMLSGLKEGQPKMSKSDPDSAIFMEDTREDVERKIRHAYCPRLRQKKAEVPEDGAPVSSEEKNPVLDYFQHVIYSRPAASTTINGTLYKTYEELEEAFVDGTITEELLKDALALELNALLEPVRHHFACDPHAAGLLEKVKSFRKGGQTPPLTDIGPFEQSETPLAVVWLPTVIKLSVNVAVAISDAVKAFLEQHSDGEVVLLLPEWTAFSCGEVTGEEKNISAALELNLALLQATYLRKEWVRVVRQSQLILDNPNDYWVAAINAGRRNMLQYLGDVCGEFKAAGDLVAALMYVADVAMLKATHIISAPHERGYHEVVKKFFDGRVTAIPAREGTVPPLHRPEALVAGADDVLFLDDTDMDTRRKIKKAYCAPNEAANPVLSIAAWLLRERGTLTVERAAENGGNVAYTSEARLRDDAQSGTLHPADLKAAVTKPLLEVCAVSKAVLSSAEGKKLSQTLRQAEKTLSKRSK
# [10] = target: T5, Tyrosyl-tRNA synthetase, putative (Trypanosoma cruzi (strain CL Brener)); assay: Trypanosoma cruzi tyrosyl tRNA synthetase (TcYRS) SOP; assay type: functional; parameters: scale not given: direction of the effect not stated beside the values; conditions: 30 µM
# [11] = target: Chromo domain-containing protein 1 (Saccharomyces cerevisiae (strain ATCC 204508 / S288c) (Baker's yeast)) (UniProt P32657); assay: ScCHD-1 Enzyme Inhibition Assay; assay type: functional; parameters: scale not given: in the data most compounds retested in dose-response had high values; conditions: 30 µM
# [12] = target: T6, Methionyl-tRNA synthetase, putative (Leishmania donovani (strain BPK282A1)) (UniProt E9BF75); assay: Leishmania donovani Methionine tRNA synthetase (LdMetRS):v7. Dose response assay; assay type: functional; parameters: conc 80 nM, time 150 minutes
# T6 sequence (whole entry): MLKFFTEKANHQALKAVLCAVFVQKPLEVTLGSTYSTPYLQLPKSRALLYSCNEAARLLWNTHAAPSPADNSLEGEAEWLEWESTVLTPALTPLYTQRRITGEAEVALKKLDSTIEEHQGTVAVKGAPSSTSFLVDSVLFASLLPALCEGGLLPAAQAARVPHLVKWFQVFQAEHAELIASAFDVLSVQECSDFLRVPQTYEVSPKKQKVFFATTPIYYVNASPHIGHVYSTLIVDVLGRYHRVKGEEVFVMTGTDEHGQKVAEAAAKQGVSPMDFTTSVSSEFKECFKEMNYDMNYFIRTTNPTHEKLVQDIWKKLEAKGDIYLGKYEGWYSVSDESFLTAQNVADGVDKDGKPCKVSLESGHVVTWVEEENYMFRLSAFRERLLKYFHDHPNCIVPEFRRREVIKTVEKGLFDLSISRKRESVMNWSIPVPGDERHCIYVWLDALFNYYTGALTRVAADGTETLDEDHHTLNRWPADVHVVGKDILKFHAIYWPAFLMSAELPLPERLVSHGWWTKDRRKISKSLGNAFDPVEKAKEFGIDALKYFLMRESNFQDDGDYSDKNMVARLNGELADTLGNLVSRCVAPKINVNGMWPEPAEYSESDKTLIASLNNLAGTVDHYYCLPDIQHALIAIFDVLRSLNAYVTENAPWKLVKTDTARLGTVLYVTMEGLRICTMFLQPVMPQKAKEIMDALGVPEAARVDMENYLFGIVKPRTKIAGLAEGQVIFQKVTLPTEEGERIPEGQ
# Sequence of Chromo domain-containing protein 1 (Saccharomyces cerevisiae (strain ATCC 204508 / S288c) (Baker's yeast)) (P32657 whole entry, the tested form may be a part): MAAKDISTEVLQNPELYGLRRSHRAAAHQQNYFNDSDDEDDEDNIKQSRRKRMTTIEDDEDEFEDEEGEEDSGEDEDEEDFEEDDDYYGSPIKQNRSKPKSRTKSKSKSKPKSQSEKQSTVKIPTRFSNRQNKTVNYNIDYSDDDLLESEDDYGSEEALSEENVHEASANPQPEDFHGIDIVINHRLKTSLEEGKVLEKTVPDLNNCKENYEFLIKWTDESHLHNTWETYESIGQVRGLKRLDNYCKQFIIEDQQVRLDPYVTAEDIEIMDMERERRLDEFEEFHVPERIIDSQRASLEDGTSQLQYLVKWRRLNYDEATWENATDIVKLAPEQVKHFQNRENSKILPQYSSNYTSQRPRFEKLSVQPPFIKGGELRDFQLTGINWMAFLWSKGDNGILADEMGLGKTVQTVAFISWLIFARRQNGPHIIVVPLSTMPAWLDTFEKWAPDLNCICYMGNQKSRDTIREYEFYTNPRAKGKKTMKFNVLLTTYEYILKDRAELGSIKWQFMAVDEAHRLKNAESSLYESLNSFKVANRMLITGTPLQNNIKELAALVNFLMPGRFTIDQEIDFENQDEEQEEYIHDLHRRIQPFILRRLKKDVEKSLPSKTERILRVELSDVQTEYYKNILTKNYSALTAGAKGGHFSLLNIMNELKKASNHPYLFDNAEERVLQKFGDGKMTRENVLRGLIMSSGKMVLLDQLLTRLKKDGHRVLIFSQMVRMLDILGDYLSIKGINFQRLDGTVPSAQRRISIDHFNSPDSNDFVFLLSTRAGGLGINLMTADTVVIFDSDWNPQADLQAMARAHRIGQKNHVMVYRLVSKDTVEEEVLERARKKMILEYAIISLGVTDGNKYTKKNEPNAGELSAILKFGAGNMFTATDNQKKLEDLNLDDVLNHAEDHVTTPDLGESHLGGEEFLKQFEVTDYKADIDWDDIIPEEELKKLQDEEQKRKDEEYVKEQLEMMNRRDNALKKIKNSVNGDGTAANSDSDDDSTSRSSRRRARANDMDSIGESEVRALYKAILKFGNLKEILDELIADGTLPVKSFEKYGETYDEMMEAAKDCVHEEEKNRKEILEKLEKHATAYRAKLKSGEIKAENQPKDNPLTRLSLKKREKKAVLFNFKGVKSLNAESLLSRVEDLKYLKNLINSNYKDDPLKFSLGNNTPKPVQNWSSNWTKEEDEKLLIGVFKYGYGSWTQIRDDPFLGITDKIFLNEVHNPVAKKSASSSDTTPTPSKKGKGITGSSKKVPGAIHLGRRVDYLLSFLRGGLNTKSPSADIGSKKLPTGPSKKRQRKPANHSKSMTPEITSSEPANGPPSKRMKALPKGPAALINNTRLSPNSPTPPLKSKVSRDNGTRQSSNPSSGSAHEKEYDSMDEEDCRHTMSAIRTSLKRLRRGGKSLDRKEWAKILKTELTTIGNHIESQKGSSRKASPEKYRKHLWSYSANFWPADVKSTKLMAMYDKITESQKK
# Sequence of Sialic acid-binding Ig-like lectin 9 (Homo sapiens) (Q9Y336 whole entry): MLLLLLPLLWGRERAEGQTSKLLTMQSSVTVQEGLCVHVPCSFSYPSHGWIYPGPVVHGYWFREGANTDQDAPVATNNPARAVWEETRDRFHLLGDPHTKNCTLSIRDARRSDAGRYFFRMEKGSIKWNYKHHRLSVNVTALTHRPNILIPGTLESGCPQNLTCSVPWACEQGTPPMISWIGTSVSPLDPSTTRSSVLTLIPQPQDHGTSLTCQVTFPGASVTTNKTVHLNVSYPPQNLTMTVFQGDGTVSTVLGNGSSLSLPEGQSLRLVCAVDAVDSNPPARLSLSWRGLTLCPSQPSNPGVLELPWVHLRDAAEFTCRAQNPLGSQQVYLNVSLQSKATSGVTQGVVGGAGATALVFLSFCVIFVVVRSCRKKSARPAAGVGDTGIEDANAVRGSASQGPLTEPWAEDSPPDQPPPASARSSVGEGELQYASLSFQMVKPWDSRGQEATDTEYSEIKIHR
# Sequence of Protein translocase subunit SecA (Escherichia coli (strain K12)) (P10408 whole entry): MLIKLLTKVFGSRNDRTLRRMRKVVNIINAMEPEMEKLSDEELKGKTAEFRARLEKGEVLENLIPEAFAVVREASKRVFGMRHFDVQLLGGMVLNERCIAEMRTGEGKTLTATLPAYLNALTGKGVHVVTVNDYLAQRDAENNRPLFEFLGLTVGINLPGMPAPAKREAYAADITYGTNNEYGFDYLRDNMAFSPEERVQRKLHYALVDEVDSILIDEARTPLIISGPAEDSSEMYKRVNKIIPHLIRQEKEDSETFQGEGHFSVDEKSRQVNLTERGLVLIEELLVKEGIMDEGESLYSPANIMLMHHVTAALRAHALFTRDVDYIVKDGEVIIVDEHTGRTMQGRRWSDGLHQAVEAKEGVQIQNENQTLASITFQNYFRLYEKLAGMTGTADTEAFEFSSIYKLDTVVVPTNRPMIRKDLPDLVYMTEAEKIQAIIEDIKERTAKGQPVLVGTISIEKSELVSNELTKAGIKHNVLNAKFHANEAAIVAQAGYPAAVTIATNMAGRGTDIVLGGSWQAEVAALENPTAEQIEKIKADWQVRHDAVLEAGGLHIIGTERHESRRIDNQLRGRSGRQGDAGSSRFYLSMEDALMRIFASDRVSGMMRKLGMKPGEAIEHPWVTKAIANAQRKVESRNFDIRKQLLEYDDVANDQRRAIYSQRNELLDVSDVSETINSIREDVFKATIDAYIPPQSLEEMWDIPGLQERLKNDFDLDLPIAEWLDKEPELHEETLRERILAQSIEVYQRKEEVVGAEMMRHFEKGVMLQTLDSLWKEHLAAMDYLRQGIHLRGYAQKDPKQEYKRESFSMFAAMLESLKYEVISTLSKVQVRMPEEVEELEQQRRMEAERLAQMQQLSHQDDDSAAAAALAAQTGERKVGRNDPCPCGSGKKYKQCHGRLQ
smiles,measurement,setting,value
CC1=N[C@@]2(CC[C@@H]3CNC[C@@H]32)C(=O)N1CC(C)C,Percent Effect,[1],0.0241%
same,Percent Effect,[2],13.5%
same,Percent Effect,[3],7.41%
same,Percent Effect,[4],-8.73%
same,Percent Effect,[5],-11.6%
same,Percent Effect,Trypanosoma cruzi,-6.35%
same,Percent Effect,[6],7.96%
same,Percent Effect,[7],11.2%
same,Percent Effect,Homo sapiens,30.2%
same,Percent Effect,[8],-6.54%
same,Percent Effect,[9],-1.08%
same,Percent Effect,[10],0%
same,Percent Effect,[11],-5.25%
Oc1ccc(Cl)cc1Cl,PXC50,[12]; MAX_EFFECT 9.315589354,< 3
same,PXC50,[12]; MAX_EFFECT 10.1511879,< 3
NCC(O)c1cc(Cl)cc(Cl)c1 (stereo not given),PXC50,[12]; MAX_EFFECT 9.287257019,< 3
same,PXC50,[12]; MAX_EFFECT 13.11787072,< 3
NCC1(c2cccc(Br)c2)CCOCC1,Percent Effect,[1],-5.22%
same,Percent Effect,[2],2.7%
same,Percent Effect,[3],5.62%
same,Percent Effect,[4],-4.06%
same,Percent Effect,[5],-6.14%
same,Percent Effect,Trypanosoma cruzi,-2.93%
same,Percent Effect,[6],-22.5%
same,Percent Effect,[7],8.2%
same,Percent Effect,Homo sapiens,2.44%
same,Percent Effect,[8],-23.5%
same,Percent Effect,[9],8.91%
same,Percent Effect,[10],-6.1%
same,Percent Effect,[11],-2.29%
